Laboratory results as given in PubChem BioAssay (EPA / NIEHS).
Active and inactive are the calls of the source. The calls were made as follows: active = hit-call score of the fitted dose curve at least 0.9, where 1 is the maximum; inactive = score below 0.9.

tested on: not listed separately; test: ATG_EGR_CIS: Attagene CIS-FACTORIAL HepG2 Assay for human Early Growth Response 1 (EGR1) (AID 2282938); conditions: HepG2 Attagene CIS-FACTORIAL EGR reporter mRNA; actives raise or lower the signal
How it was run: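 HepG2, transient MRTU transfection (cis promoters), 24 h compound. RNA → RT (oligo-dT) → PCR → 6-FAM labelling → HpaI cut → CE fluorescence. Bidirectional fit, DMSO baseline.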

| SMILES | outcome | AC50 |
| --- | --- | --- |
| COC(=O)CCCC(=O)OC | inactive | – |
| OCC(CO)n1cnc(-c2ccc(F)cc2)c1-c1ccnc(Oc2ccccc2)n1 | inactive | – |
| CCCC(=O)O | inactive | – |
| CC(=O)[C@@]1(O)CC[C@H]2[C@@H]3CCC4=CC(=O)CC[C@]4(C)[C@H]3CC[C@@]21C | inactive | – |
| CCc1nc(N)nc(N)c1-c1ccc(Cl)cc1 | – | 32.8 µM (active) |
| O=C1NC(=O)C(c2ccccc2)(c2ccccc2)N1 | inactive | – |
| Oc1ccccc1O | inactive | – |
| CCCCCCCCCC[N+](C)(C)[O-] | inactive | – |

tested on: not listed separately; test: ATG_M_19_CIS: Attagene CIS-FACTORIAL HepG2 Assay for M19 Transcription Factor (Internal Marker) (AID 2282939); conditions: HepG2 Attagene CIS-FACTORIAL M19 internal marker reporter; actives raise or lower the signal
How it was run: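 Readout: fluorescent reporter-transcript fragments by capillary electrophoresis after RT-PCR. Human HepG2 liver cells carried transfected MRTU constructs reporting endogenous transcription-factor activity; exposure 24 h. Gain or loss of signal fitted relative to DMSO.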

| SMILES | outcome |
| --- | --- |
| COC(=O)[C@H]1[C@H]2C[C@@H]3c4[nH]c5cc(OC)ccc5c4CCN3C[C@H]2C[C@@H](OC(=O)c2cc(OC)c(OC)c(OC)c2)[C@@H]1OC | inactive |
| CC(COCC(C)OC(=O)c1ccccc1)OC(=O)c1ccccc1 (stereo unspecified) | inactive |
| COc1ccc(C(=O)Nc2nc3ccccc3c(NCc3ccccc3)c2C#N)cc1 | inactive |
| Oc1ccc(O)cc1 | inactive |
| O=C1O[C@H]([C@H](O)CO)C(O)=C1O | inactive |
| O=[Si]=O | inactive |
| O=C(O)c1cccnc1 | inactive |
| CC(=O)O | inactive |
| Cc1ccc(C(C)(C)C)c(O)c1 | inactive |
| NC1CCCCC1 | inactive |
| CC(C)(O)c1ccc(CNC(=O)c2cccnc2Oc2ccc(F)cc2)cc1 | inactive |
| C/C=C/C=C/C(=O)O | inactive |
| CC(C)(C)c1ccccc1 | inactive |
| S=c1[nH]c2ccccc2s1 | inactive |
| O=C(NS(=O)(=O)/C=C/c1cccs1)c1ccc(F)cc1Br | inactive |
| O=C(N[C@@H](c1ccccc1)[C@@H]1CCCCN1)c1cccc(C(F)(F)F)c1Cl | inactive |
| CCOCCOCCO | inactive |
| CC(C)c1cccc(C(C)C)c1 | inactive |
| Nc1nc(Cl)nc2c1ncn2[C@H]1C[C@H](O)[C@@H](CO)O1 | inactive |
| CCN(CC)CCOc1ccc(C(=C(Cl)c2ccccc2)c2ccccc2)cc1 | inactive |
| COC(=O)CCCC(=O)OC | inactive |
| OCC(CO)n1cnc(-c2ccc(F)cc2)c1-c1ccnc(Oc2ccccc2)n1 | inactive |
| CCCC(=O)O | inactive |
| CCc1nc(N)nc(N)c1-c1ccc(Cl)cc1 | inactive |
| Oc1ccccc1O | inactive |
| CCCCCCCCCC[N+](C)(C)[O-] | inactive |

tested on: not listed separately; test: ATG_Ets_CIS: Attagene CIS-FACTORIAL HepG2 Assay for human Erythroblast Transformation Specific (ETS) (AID 2282941); conditions: HepG2 ETS cis-reporter transcription, actives raise or lower the signal
How it was run: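 Multiplexed reporter transcript profiling: HepG2, 24 h treatment, total RNA to cDNA, PCR, 6-FAM labelling, HpaI cut, capillary electrophoresis. Gain- or loss-of-signal fitted against DMSO.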

| SMILES | outcome | AC50 |
| --- | --- | --- |
| COC(=O)[C@H]1[C@H]2C[C@@H]3c4[nH]c5cc(OC)ccc5c4CCN3C[C@H]2C[C@@H](OC(=O)c2cc(OC)c(OC)c(OC)c2)[C@@H]1OC | inactive | – |
| CC(COCC(C)OC(=O)c1ccccc1)OC(=O)c1ccccc1 (stereo unspecified) | inactive | – |
| COc1ccc(C(=O)Nc2nc3ccccc3c(NCc3ccccc3)c2C#N)cc1 | inactive | – |
| Oc1ccc(O)cc1 | inactive | – |
| O=C1O[C@H]([C@H](O)CO)C(O)=C1O | inactive | – |
| O=[Si]=O | inactive | – |
| O=C(O)c1cccnc1 | inactive | – |
| CC(=O)O | inactive | – |
| CC(=O)O[C@]1(C(C)=O)CC[C@H]2[C@@H]3C=C(Cl)C4=CC(=O)[C@@H]5C[C@@H]5[C@]4(C)[C@H]3CC[C@@]21C | inactive | – |
| Cc1ccc(C(C)(C)C)c(O)c1 | – | 63.7 µM (active) |
| NC1CCCCC1 | inactive | – |
| CC(C)(O)c1ccc(CNC(=O)c2cccnc2Oc2ccc(F)cc2)cc1 | inactive | – |
| C/C=C/C=C/C(=O)O | inactive | – |
| CC(C)(C)c1ccccc1 | inactive | – |
| S=c1[nH]c2ccccc2s1 | inactive | – |
| O=C(NS(=O)(=O)/C=C/c1cccs1)c1ccc(F)cc1Br | inactive | – |
| O=C(N[C@@H](c1ccccc1)[C@@H]1CCCCN1)c1cccc(C(F)(F)F)c1Cl | – | 33 µM (active) |
| CCOCCOCCO | inactive | – |
| CC(C)c1cccc(C(C)C)c1 | inactive | – |
| Nc1nc(Cl)nc2c1ncn2[C@H]1C[C@H](O)[C@@H](CO)O1 | inactive | – |
| CCN(CC)CCOc1ccc(C(=C(Cl)c2ccccc2)c2ccccc2)cc1 | inactive | – |
| COC(=O)CCCC(=O)OC | inactive | – |
| OCC(CO)n1cnc(-c2ccc(F)cc2)c1-c1ccnc(Oc2ccccc2)n1 | inactive | – |
| CCCC(=O)O | inactive | – |
| CC(=O)[C@@]1(O)CC[C@H]2[C@@H]3CCC4=CC(=O)CC[C@]4(C)[C@H]3CC[C@@]21C | inactive | – |
| CCc1nc(N)nc(N)c1-c1ccc(Cl)cc1 | inactive | – |
| O=C1NC(=O)C(c2ccccc2)(c2ccccc2)N1 | inactive | – |
| Oc1ccccc1O | inactive | – |
| CCCCCCCCCC[N+](C)(C)[O-] | inactive | – |

target: Hepatocyte nuclear factor 3-beta (Homo sapiens) (UniProt Q9Y261); test: ATG_FoxA2_CIS: Attagene CIS-FACTORIAL HepG2 Assay for human Forkhead box A2 (FOXA2) (AID 2282942); conditions: HepG2 cis-reporter transcription factor activity, 24 h; actives raise or lower the signal
Sequence (Q9Y261 whole entry, looked up): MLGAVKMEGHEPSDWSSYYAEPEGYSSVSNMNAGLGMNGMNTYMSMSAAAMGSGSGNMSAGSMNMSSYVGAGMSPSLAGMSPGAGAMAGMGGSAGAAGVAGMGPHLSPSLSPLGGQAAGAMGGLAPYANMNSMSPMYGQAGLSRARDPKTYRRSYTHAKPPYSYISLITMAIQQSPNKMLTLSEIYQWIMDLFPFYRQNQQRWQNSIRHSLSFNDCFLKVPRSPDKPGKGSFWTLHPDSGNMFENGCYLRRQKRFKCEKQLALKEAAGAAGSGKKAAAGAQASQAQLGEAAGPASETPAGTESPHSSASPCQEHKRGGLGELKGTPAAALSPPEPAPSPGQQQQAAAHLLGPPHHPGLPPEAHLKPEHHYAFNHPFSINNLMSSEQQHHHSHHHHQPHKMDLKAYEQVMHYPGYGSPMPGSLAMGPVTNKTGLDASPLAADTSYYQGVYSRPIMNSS
How it was run: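 Cells: HepG2, transient multiplex reporter transfection. Exposure 24 h. Detection: reporter-specific RT-PCR, fluorescent labelling, restriction digest, capillary electrophoresis. Analysis: bidirectional curve fit, DMSO as negative control.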

| SMILES | outcome |
| --- | --- |
| COC(=O)[C@H]1[C@H]2C[C@@H]3c4[nH]c5cc(OC)ccc5c4CCN3C[C@H]2C[C@@H](OC(=O)c2cc(OC)c(OC)c(OC)c2)[C@@H]1OC | inactive |
| CC(COCC(C)OC(=O)c1ccccc1)OC(=O)c1ccccc1 (stereo unspecified) | inactive |
| COc1ccc(C(=O)Nc2nc3ccccc3c(NCc3ccccc3)c2C#N)cc1 | inactive |
| Oc1ccc(O)cc1 | inactive |
| O=C1O[C@H]([C@H](O)CO)C(O)=C1O | inactive |
| O=[Si]=O | inactive |
| CC(=O)O | inactive |
| CC(=O)O[C@]1(C(C)=O)CC[C@H]2[C@@H]3C=C(Cl)C4=CC(=O)[C@@H]5C[C@@H]5[C@]4(C)[C@H]3CC[C@@]21C | inactive |
| Cc1ccc(C(C)(C)C)c(O)c1 | inactive |
| NC1CCCCC1 | inactive |
| CC(C)(O)c1ccc(CNC(=O)c2cccnc2Oc2ccc(F)cc2)cc1 | inactive |
| C/C=C/C=C/C(=O)O | inactive |
| CC(C)(C)c1ccccc1 | inactive |
| S=c1[nH]c2ccccc2s1 | inactive |
| O=C(NS(=O)(=O)/C=C/c1cccs1)c1ccc(F)cc1Br | inactive |
| O=C(N[C@@H](c1ccccc1)[C@@H]1CCCCN1)c1cccc(C(F)(F)F)c1Cl | inactive |
| CCOCCOCCO | inactive |
| CC(C)c1cccc(C(C)C)c1 | inactive |
| Nc1nc(Cl)nc2c1ncn2[C@H]1C[C@H](O)[C@@H](CO)O1 | inactive |
| CCN(CC)CCOc1ccc(C(=C(Cl)c2ccccc2)c2ccccc2)cc1 | inactive |
| COC(=O)CCCC(=O)OC | inactive |
| OCC(CO)n1cnc(-c2ccc(F)cc2)c1-c1ccnc(Oc2ccccc2)n1 | inactive |
| CCCC(=O)O | inactive |
| CC(=O)[C@@]1(O)CC[C@H]2[C@@H]3CCC4=CC(=O)CC[C@]4(C)[C@H]3CC[C@@]21C | inactive |
| CCc1nc(N)nc(N)c1-c1ccc(Cl)cc1 | inactive |
| O=C1NC(=O)C(c2ccccc2)(c2ccccc2)N1 | inactive |
| Oc1ccccc1O | inactive |
| CCCCCCCCCC[N+](C)(C)[O-] | inactive |
